Activity calls are given as the source filed them.

Experiment [1] in a line: A549 cell viability effects, profiling panel, calcein-AM fluorescence, 48 h, basal (AID 1162). The following applies: higher = more signal.
Experiment [2] is described as follows: adipocyte viability effects, profiling panel, cell-based, 3T3-L1 adipocytes, calcein-AM fluorescence, 48 h, basal (AID 1163). The following applies: 3T3-L1 adipocytes viability, higher = more signal.
Experiment [3] in a line: HepG2 cell viability effects, profiling panel, calcein-AM fluorescence, 48 h, basal (AID 1164). Conditions: higher = more signal.
Experiment [4] in a line: MM1S cell viability effects, profiling panel, calcein-AM fluorescence, 48 h, basal (AID 1165).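 Note: viability of MM1S multiple myeloma cells under basal unstimulated conditions.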 The following applies: higher = more signal.
The nature of experiment [5]: basal RPMI8226 viability, no added stimulus, profiling panel, cell-based, calcein-AM fluorescence, 48 h, PK04 Diversity Set (AID 1166).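 Note: cells grown under basal conditions without added stimulus.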 The following applies: RPMI8226 myeloma viability, higher = more signal.
Experiment [6] in a line: basal HepG2 mitochondrial membrane potential changes, profiling panel, cell-based, JC-1 fluorescence, 24 h, 100 nL compound (AID 1167). Conditions: higher = more signal.
Experiment [7] in a line: basal 3T3-L1 adipocyte mitochondrial potential changes, profiling panel, cell-based, JC-1 fluorescence, 3T3-L1 adipocytes, 24 h, 100 nL compound (AID 1168). The following applies: JC-1 mitochondrial fluorescence, higher = more signal, called active from +8 up or from −8 down.
Experiment [8] is described as follows: basal RPMI8226 mitochondrial membrane potential changes, profiling panel, cell-based, JC-1 fluorescence, 24 h, 100 nL compound (AID 1169). Conditions: RPMI8226 myeloma, JC-1 mitochondrial potential fluorescence, higher = more signal.
Experiment [9] is described as follows: basal MM1S mitochondrial membrane potential changes, profiling panel, cell-based, JC-1 fluorescence, 24 h, 100 nL compound (AID 1170). Conditions: higher = more signal.
The nature of experiment [10]: A549 lung cancer cell viability effects, profiling panel, resazurin fluorescence, 24 h, PK04 Diversity Set (AID 1171). Conditions: higher = more signal, called active from +8 up or from −8 down.
Note: test concentration not given here.

Turning to `CC(C)NC(=O)[C@@H]1c2ccccc2C(=O)N(Cc2ccc(OC(F)(F)F)cc2)[C@H]1c1ccc(CO)cc1`, the z-score in experiment [1] is 0.531; in experiment [2] it was 1.34; in experiment [3] it was -0.315; in [4], 1.09; in [5], -1.85; in [6], 2.18. Also, the z-score is -1.32 (inactive) in experiment [7], 0.24 in experiment [8], -0.498 in [9] and 0.0746 (inactive) in [10].
Regarding `CC1=C([C@H](O)CCc2ccccc2)[C@H](CO)n2c(=O)n(-c3ccccc3)c(=O)n2C1`, the z-score in experiment [1] was 0.229; in experiment [2] it was 0.273; in [3], 0.862; in [4], 0.5; in experiment [5], 0.874; in experiment [6], -0.303. The z-score in experiment [7] was 0.603 (inactive); in experiment [8], -0.237; in experiment [9], -1.16; in experiment [10], -0.331 (inactive).
Take `C=CCC(OC(C)=O)[C@@H]1[C@@H](N(Cc2ccc(-c3cccc(C(F)(F)F)c3)o2)C(=O)Cc2ccc(F)cc2)c2cc(OCCCO)ccc2N1C(=O)Cc1ccc2ccccc2c1` (stereo not given in full): the z-score was -0.92 in experiment [1]; 1.1 in [2]; -0.0416 in experiment [3]; -1.7 in experiment [4]; -0.261 in [5]; 1.8 in experiment [6]. Also, the z-score is 0.978 (inactive) in [7], -0.0117 in experiment [8], 0.0602 in experiment [9] and 0.623 (inactive) in [10].
In the case of `COc1ccc(C#Cc2ccc3c(c2)[C@]2(C(=O)N3)[C@H](C(=O)O)[C@H]3C(=O)O[C@H](c4ccccc4)[C@H](c4ccccc4)N3[C@@H]2c2ccccc2OCCO)cc1`, the z-score in experiment [1] was -1.23; in experiment [2], 1.19; in [3], -2.52; in experiment [4] it was -3.32; in experiment [5] it was -4.18; in [6] it was -3.99. Moreover, the z-score in experiment [7] is 2.1 (inactive); in [8], -0.823; in [9] it was -1.3; in experiment [10], -0.435 (inactive).
Regarding `COc1ccc([Si](C)(C)[C@@H]2[C@@H](CC(=O)N3CCC[C@H]3CO)O[C@]3(C(=O)N(Cc4cccc(N5CCCCC5=O)c4)c4ccccc43)[C@H]2C)cc1`, the z-score in [1] was -0.158; in [2] it was 0.403; in experiment [3], -1.35; in experiment [4], -2.81; in [5], -4.25; in [6], -2.13. Moreover, the z-score was -0.191 (inactive) in experiment [7], -1.12 in experiment [8], -1.47 in [9] and -1.6 (inactive) in [10].
Consider `COC(=O)[C@@]1(Cc2ccc(F)cc2)[C@H]2c3cc(C(=O)N(C)C)n(CCc4ccc(O)c(O)c4)c3C[C@H]2CN1C(=O)c1ccccc1`, for which the z-score was -0.681 in [1]; -1.17 in [2]; 0.193 in [3]; 0.287 in experiment [4]; -0.238 in experiment [5]; 0.86 in experiment [6]. The z-score was 0.243 (inactive) in [7], -0.672 in experiment [8], -1.95 in [9] and -0.238 (inactive) in experiment [10].
For the molecule `COC(=O)[C@@]1(Cc2ccc(OC)cc2)[C@H]2c3cc(C(=O)N4CCCC4)n(CCn4cc([N+](=O)[O-])nc4C)c3C[C@H]2CN1C(=O)c1ccccc1`, the z-score in experiment [1] is -1.13; in [2], 0.936; in experiment [3], 0.0032; in [4], -0.0622; in experiment [5], -2.16; in experiment [6], 2.13. In addition, the z-score is -1.03 (inactive) in experiment [7], 0.564 in experiment [8], -0.693 in experiment [9] and -0.612 (inactive) in experiment [10].
With `C=CCC(OC(C)=O)[C@@H]1[C@@H](N(Cc2ccc(-c3ccccc3)cc2)C(=O)c2cccc3ccccc23)c2cc(OCCCO)ccc2N1C(=O)Cc1ccc(OC)cc1` (stereo not given in full), the z-score in [1] was -0.0276; in [2], 0.725; in [3] it was -0.518; in experiment [4], -0.536; in [5], -0.682; in experiment [6], 1.57. In addition, the z-score is -1.63 (inactive) in experiment [7], 0.78 in experiment [8], 0.401 in experiment [9] and -0.399 (inactive) in [10].
Regarding `COCCOC(=O)N1C(=O)[C@@]2(c3cc(C#CCC(C(=O)OC)C(=O)OC)ccc31)[C@H](C(N)=O)[C@H]1C(=O)O[C@H](c3ccccc3)[C@H](c3ccccc3)N1[C@@H]2c1ccc(O)cc1`, the z-score in [1] was -0.181; in [2], -0.187; in experiment [3] it was -1.52; in [4], -3.37; in experiment [5] it was -4.02; in experiment [6], -0.864. Also, the z-score in experiment [7] is 2.05 (inactive); in experiment [8], -1.19; in [9] it was -2.07; in experiment [10], 0.163 (inactive).
`CO[C@H]1O[C@H](CO)[C@@H](OC(=O)Nc2ccc3c(c2)OCO3)[C@H](OC(=O)Nc2ccccc2-c2ccccc2)[C@H]1OC(=O)Nc1ccccc1-c1ccccc1`: the z-score in [1] is -3.97; in experiment [2], 0.548; in [3], -3.71; in experiment [4], -3.34; in [5] it was -2.72; in [6], 0.0319. In addition, the z-score in [7] was 2.04 (inactive); in [8] it was -0.819; in experiment [9], -1.76; in experiment [10] it was -3.84 (inactive).
In the case of `COC(=O)[C@@]1(Cc2ccccc2)[C@H]2c3cc(C(=O)N(C)C)n(Cc4ccc(C(F)(F)F)nc4)c3C[C@H]2CN1C(=O)c1ccccc1`, the z-score in [1] was -1.28; in experiment [2], 0.286; in [3], -0.628; in experiment [4], -0.214; in experiment [5] it was -0.559; in [6], 1.71. Moreover, the z-score is -1.09 (inactive) in experiment [7], -0.727 in experiment [8], -0.79 in experiment [9] and 0.22 (inactive) in experiment [10].
In the case of `CN(C)C(=O)[C@@]1(Cc2ccccc2CN=[N+]=[N-])COC(c2ccc(OCCCO)cc2)=N1`, the z-score in experiment [1] was -0.113; in [2] it was 0.442; in experiment [3], 0.0407; in experiment [4] it was -3.51; in experiment [5], -2.76; in experiment [6], 1.21. Besides, the z-score in experiment [7] is 1.1 (inactive); in experiment [8], -1.08; in [9], -1.65; in [10], 0.0714 (inactive).
In the case of `COC(=O)[C@@]1(Cc2ccccc2)[C@H]2c3cc(C(=O)N(C)C)n(CCSC(=N)N)c3C[C@H]2CN1C(=O)c1ccccc1`, the z-score in experiment [1] is -0.944; in [2] it was 0.451; in experiment [3], -1.11; in experiment [4], -0.948; in experiment [5], -1.07; in experiment [6] it was 0.121. The z-score in experiment [7] is -1.1 (inactive); in experiment [8], -0.889; in [9] it was -0.656; in experiment [10], -0.541 (inactive).
`C[C@@H]1ON(c2ccc(I)cc2)[C@H](c2cccc(NC(=O)OCC3c4ccccc4-c4ccccc43)c2)[C@H]1C(=O)N1C(=O)OC[C@H]1Cc1ccccc1`: the z-score in experiment [1] was 1.25; in experiment [2], 0.575; in [3] it was 0.671; in experiment [4], -0.749; in [5] it was -0.326; in experiment [6], -0.194. The z-score is 1.54 (inactive) in experiment [7], -1.19 in experiment [8], 1.78 in experiment [9] and 0.623 (inactive) in experiment [10].

These data come from PubChem BioAssay.
